Measured values published in PMC7862700, “An all-to-all approach to the identification of sequence-specific readers for epigenetic DNA modifications on cytosine”.

Columns and labels:
Test in all cases: DAPPL (digital affinity profiling via proximity ligation, sequencing); 10 mM Tris-HCl pH 7.5, 50 mM NaCl, 1 mM DTT, 4% glycerol, room temperature, 30 min; GST-TFs on glutathione beads, 16-mer random dsDNA library, 0.1% formaldehyde crosslink after washing; high values mean tight binding
Conditions in all cases: protein: recombinant; tags: N-terminal GST; dsDNA, one strand shown
ERF = molecular target: T1, ERF (Homo sapiens, UniProt P50548 1-548)
T1 sequence: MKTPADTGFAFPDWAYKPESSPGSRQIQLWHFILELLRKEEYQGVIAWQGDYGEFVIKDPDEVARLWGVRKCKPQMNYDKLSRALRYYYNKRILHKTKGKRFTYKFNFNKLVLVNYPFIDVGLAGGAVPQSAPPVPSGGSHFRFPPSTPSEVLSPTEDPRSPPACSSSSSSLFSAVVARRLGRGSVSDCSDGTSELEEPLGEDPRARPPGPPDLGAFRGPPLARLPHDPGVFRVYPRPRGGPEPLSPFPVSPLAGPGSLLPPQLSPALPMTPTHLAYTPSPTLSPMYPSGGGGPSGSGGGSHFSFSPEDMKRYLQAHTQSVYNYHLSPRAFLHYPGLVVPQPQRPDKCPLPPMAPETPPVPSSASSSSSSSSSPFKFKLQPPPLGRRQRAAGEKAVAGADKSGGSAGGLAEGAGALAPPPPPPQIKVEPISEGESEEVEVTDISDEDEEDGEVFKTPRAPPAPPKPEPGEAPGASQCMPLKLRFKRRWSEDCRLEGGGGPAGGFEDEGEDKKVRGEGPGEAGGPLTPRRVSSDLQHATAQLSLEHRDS
Procedure, shortened: (§1)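 Pools of DNA-barcoded human transcription factors, expressed in yeast as GST fusions on glutathione beads and combined with a tag-only sample, were incubated with 200 nmole of a 16-mer random double-stranded DNA library. Incubation took 30 min at room temperature in Tris/NaCl/DTT/glycerol buffer and was followed by washing, 0.1% formaldehyde crosslinking, proximity ligation (BsaI/T4 ligase, 1 h, 37 °C), PCR amplification and sequencing on an Illumina NextSeq500. Binding signal is the ratio of a hexamer's read frequency for a factor to its frequency for the tag-only sample.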

ETV3L = molecular target: T2, ETV3L (Homo sapiens, UniProt Q6ZN32 1-361)
T2 sequence: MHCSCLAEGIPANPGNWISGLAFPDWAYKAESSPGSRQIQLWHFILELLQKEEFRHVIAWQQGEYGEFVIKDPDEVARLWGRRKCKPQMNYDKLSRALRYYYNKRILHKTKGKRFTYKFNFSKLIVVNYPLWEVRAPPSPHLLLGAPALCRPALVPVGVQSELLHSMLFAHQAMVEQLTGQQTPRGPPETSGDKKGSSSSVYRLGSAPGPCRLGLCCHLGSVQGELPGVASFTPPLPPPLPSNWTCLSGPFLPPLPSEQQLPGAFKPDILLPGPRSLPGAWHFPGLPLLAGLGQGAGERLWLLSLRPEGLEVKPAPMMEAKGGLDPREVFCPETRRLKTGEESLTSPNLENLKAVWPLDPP
Procedure, shortened: as §1

ETS2 = molecular target: T3, ETS2 (Homo sapiens, UniProt P15036 1-469)
T3 sequence: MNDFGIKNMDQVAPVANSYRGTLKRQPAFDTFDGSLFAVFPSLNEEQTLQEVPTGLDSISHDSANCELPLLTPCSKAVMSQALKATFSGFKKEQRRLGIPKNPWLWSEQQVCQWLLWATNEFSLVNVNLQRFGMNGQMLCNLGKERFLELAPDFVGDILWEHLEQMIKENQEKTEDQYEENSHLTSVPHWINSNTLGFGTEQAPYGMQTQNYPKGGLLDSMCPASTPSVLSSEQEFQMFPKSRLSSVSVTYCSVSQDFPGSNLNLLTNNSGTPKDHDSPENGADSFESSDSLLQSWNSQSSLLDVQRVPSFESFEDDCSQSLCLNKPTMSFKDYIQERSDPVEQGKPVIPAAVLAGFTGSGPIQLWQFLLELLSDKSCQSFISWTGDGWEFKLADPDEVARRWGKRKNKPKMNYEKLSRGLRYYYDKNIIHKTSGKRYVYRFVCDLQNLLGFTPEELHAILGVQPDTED
Procedure, shortened: as §1

SPDEF = molecular target: T4, SPDEF (Homo sapiens, UniProt O95238 1-335)
T4 sequence: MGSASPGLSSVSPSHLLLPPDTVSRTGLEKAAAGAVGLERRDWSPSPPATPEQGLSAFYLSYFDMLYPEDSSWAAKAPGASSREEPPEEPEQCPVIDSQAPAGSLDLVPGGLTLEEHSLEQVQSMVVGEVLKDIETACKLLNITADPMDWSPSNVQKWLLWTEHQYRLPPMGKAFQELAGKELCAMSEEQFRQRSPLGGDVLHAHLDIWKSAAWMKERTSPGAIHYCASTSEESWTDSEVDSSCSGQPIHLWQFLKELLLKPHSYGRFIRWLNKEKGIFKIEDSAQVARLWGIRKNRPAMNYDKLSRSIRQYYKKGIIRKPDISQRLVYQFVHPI
Procedure, shortened: as §1

ETV7 = molecular target: T5, ETV7 (Homo sapiens, UniProt Q9Y603 1-341)
T5 sequence: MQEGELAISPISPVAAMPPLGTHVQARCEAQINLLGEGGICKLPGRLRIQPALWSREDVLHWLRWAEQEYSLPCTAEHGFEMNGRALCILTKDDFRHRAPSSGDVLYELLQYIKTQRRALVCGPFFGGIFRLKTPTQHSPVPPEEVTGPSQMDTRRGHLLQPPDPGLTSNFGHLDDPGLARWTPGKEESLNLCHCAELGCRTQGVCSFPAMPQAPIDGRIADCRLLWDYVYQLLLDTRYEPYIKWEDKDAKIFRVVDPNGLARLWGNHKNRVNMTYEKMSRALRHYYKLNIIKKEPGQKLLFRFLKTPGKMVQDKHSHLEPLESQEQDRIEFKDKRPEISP
Procedure, shortened: as §1

ELF5 = molecular target: T6, ELF5 (Homo sapiens, UniProt Q9UKW6-2 1-255)
T6 sequence: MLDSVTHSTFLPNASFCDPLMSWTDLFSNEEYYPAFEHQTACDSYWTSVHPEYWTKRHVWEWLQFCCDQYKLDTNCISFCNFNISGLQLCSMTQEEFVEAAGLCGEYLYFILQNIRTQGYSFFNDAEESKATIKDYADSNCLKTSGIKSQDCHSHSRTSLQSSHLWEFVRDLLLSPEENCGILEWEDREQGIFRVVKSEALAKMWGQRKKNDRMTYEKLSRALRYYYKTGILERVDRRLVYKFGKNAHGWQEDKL
Procedure, shortened: as §1

ETV3 = molecular target: T7, ETV3 (Homo sapiens, UniProt P41162-2 1-143)
T7 sequence: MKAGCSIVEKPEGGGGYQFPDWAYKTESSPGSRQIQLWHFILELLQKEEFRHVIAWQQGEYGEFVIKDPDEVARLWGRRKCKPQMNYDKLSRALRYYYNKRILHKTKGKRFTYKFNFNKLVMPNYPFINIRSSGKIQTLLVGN
Procedure, shortened: as §1

ETV6 = ETV6 (Homo sapiens, UniProt P41212 1-452)
Procedure, shortened: as §1

ETV6, sequence (P41212 whole entry): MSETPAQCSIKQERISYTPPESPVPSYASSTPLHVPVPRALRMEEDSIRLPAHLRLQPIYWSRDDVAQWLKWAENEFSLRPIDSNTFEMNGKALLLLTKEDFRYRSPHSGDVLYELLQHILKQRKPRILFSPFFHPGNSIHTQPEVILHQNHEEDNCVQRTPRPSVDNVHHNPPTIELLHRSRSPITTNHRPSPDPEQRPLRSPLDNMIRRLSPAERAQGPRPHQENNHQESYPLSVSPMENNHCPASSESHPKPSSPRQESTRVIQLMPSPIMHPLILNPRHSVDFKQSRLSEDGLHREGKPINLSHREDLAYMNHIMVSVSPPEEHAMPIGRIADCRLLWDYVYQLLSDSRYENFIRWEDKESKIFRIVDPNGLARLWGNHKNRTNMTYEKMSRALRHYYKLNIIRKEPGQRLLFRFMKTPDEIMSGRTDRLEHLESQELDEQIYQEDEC

Sequence	binding signal (ERF)	binding signal (ETV3L)	binding signal (ETS2)	binding signal (SPDEF)	binding signal (ETV7)	binding signal (ELF5)	binding signal (ETV3)	binding signal (ETV6)
TACCTG	1.22 fold enrichment (6-mer frequency, TF over GST control)	1.09 fold enrichment (6-mer frequency, TF over GST control)	1.15 fold enrichment (6-mer frequency, TF over GST control)	1.11 fold enrichment (6-mer frequency, TF over GST control)	1.24 fold enrichment (6-mer frequency, TF over GST control)	1.21 fold enrichment (6-mer frequency, TF over GST control)	1.19 fold enrichment (6-mer frequency, TF over GST control)	1.2 fold enrichment (6-mer frequency, TF over GST control)
CTTTAA	1.32 fold enrichment (6-mer frequency, TF over GST control)	1.34 fold enrichment (6-mer frequency, TF over GST control)	1.33 fold enrichment (6-mer frequency, TF over GST control)	1.28 fold enrichment (6-mer frequency, TF over GST control)	1.2 fold enrichment (6-mer frequency, TF over GST control)	1.32 fold enrichment (6-mer frequency, TF over GST control)	1.23 fold enrichment (6-mer frequency, TF over GST control)	1.23 fold enrichment (6-mer frequency, TF over GST control)
ACCCTG	1.04 fold enrichment (6-mer frequency, TF over GST control)	1.05 fold enrichment (6-mer frequency, TF over GST control)	1.01 fold enrichment (6-mer frequency, TF over GST control)	1.03 fold enrichment (6-mer frequency, TF over GST control)	1.04 fold enrichment (6-mer frequency, TF over GST control)	1.03 fold enrichment (6-mer frequency, TF over GST control)	1.13 fold enrichment (6-mer frequency, TF over GST control)	1.07 fold enrichment (6-mer frequency, TF over GST control)
TTCGCG	1.23 fold enrichment (6-mer frequency, TF over GST control)	1.15 fold enrichment (6-mer frequency, TF over GST control)	1.1 fold enrichment (6-mer frequency, TF over GST control)	1.15 fold enrichment (6-mer frequency, TF over GST control)	1.08 fold enrichment (6-mer frequency, TF over GST control)	1.07 fold enrichment (6-mer frequency, TF over GST control)	1.12 fold enrichment (6-mer frequency, TF over GST control)	1.17 fold enrichment (6-mer frequency, TF over GST control)
CTCCCT	1.72 fold enrichment (6-mer frequency, TF over GST control)	1.54 fold enrichment (6-mer frequency, TF over GST control)	1.57 fold enrichment (6-mer frequency, TF over GST control)	1.53 fold enrichment (6-mer frequency, TF over GST control)	1.52 fold enrichment (6-mer frequency, TF over GST control)	1.41 fold enrichment (6-mer frequency, TF over GST control)	1.55 fold enrichment (6-mer frequency, TF over GST control)	1.37 fold enrichment (6-mer frequency, TF over GST control)
TTACGA	1.06 fold enrichment (6-mer frequency, TF over GST control)	1.18 fold enrichment (6-mer frequency, TF over GST control)	1.14 fold enrichment (6-mer frequency, TF over GST control)	1.1 fold enrichment (6-mer frequency, TF over GST control)	1.1 fold enrichment (6-mer frequency, TF over GST control)	1.08 fold enrichment (6-mer frequency, TF over GST control)	1.1 fold enrichment (6-mer frequency, TF over GST control)	1.21 fold enrichment (6-mer frequency, TF over GST control)
TTCCAG	1.09 fold enrichment (6-mer frequency, TF over GST control)	1.09 fold enrichment (6-mer frequency, TF over GST control)	1.12 fold enrichment (6-mer frequency, TF over GST control)	1.04 fold enrichment (6-mer frequency, TF over GST control)	1.16 fold enrichment (6-mer frequency, TF over GST control)	1.18 fold enrichment (6-mer frequency, TF over GST control)	1.06 fold enrichment (6-mer frequency, TF over GST control)	1.15 fold enrichment (6-mer frequency, TF over GST control)
CCTCTT	1.59 fold enrichment (6-mer frequency, TF over GST control)	1.71 fold enrichment (6-mer frequency, TF over GST control)	1.56 fold enrichment (6-mer frequency, TF over GST control)	1.57 fold enrichment (6-mer frequency, TF over GST control)	1.51 fold enrichment (6-mer frequency, TF over GST control)	1.75 fold enrichment (6-mer frequency, TF over GST control)	1.67 fold enrichment (6-mer frequency, TF over GST control)	1.68 fold enrichment (6-mer frequency, TF over GST control)
TTGATT	1.31 fold enrichment (6-mer frequency, TF over GST control)	1.25 fold enrichment (6-mer frequency, TF over GST control)	1.22 fold enrichment (6-mer frequency, TF over GST control)	1.15 fold enrichment (6-mer frequency, TF over GST control)	1.28 fold enrichment (6-mer frequency, TF over GST control)	1.16 fold enrichment (6-mer frequency, TF over GST control)	1.3 fold enrichment (6-mer frequency, TF over GST control)	1.18 fold enrichment (6-mer frequency, TF over GST control)
GGGCTT	1.19 fold enrichment (6-mer frequency, TF over GST control)	1.2 fold enrichment (6-mer frequency, TF over GST control)	1.22 fold enrichment (6-mer frequency, TF over GST control)	1.11 fold enrichment (6-mer frequency, TF over GST control)	1.28 fold enrichment (6-mer frequency, TF over GST control)	1.16 fold enrichment (6-mer frequency, TF over GST control)	1.19 fold enrichment (6-mer frequency, TF over GST control)	1.2 fold enrichment (6-mer frequency, TF over GST control)
CTCAGT	1.11 fold enrichment (6-mer frequency, TF over GST control)	1.18 fold enrichment (6-mer frequency, TF over GST control)	1.1 fold enrichment (6-mer frequency, TF over GST control)	1.06 fold enrichment (6-mer frequency, TF over GST control)	1.12 fold enrichment (6-mer frequency, TF over GST control)	1.09 fold enrichment (6-mer frequency, TF over GST control)	1.24 fold enrichment (6-mer frequency, TF over GST control)	1.08 fold enrichment (6-mer frequency, TF over GST control)
ACCCGG	1.48 fold enrichment (6-mer frequency, TF over GST control)	1.69 fold enrichment (6-mer frequency, TF over GST control)	1.79 fold enrichment (6-mer frequency, TF over GST control)	2.23 fold enrichment (6-mer frequency, TF over GST control)	1.55 fold enrichment (6-mer frequency, TF over GST control)	1.91 fold enrichment (6-mer frequency, TF over GST control)	1.82 fold enrichment (6-mer frequency, TF over GST control)	1.7 fold enrichment (6-mer frequency, TF over GST control)
